Measurements taken from PubChem BioAssay AID1159580 (chemical genetic matrix, 2015).
The campaign covered roughly 5,500 compounds. About 2,000 (36%) were called active. About 18% were inconclusive and are not listed. Rule as the data show it: active = normalized growth mostly below about 0.91 (no sharp cut-off); inconclusive = no clear call, values can overlap the other calls; inactive = mostly above about 0.92. The list shows a part of the results.

Assay: chemical genetic growth profiling, strain panel (AID 1159580);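 also: tested at 20 µM; growth read once vehicle control cultures reached saturation at 30 °C; 1 = growth at the plate median or of vehicle wells; lower values mean less growth of the strain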
Conditions: S. cerevisiae deletion strains, growth OD

Measured: normalized growth

C#C[C@]1(O)CC[C@H]2[C@@H]3CCC4=Cc5oncc5CC4(C)[C@H]3CCC21C (stereo partly specified)
inactive: locus YAL040C, strain CLN3, stronger effect = lower value 0.943 | locus YCL061C, strain MRC1 (second series), stronger effect = lower value 1 | locus YDR363W, strain ESC2, stronger effect = lower value 1.02 | locus YER002W, strain NOP16, stronger effect = lower value 0.949 | locus YGR078C, strain PAC10, stronger effect = lower value 0.948 | locus YGR229C, strain SMI1, stronger effect = lower value 1.02 | locus YJR075W, strain HOC1, stronger effect = lower value 1 | locus YMR263W, strain SAP30, stronger effect = lower value 1 | locus YMR307W, strain GAS1, stronger effect = lower value 0.988 | locus YNL153C, strain GIM3, stronger effect = lower value 0.917 | locus YNL175C, strain NOP13, stronger effect = lower value 0.917 | locus YNL197C, strain WHI3, stronger effect = lower value 0.921 | locus YNL224C, strain SQS1, stronger effect = lower value 0.934 | locus YOR083W, strain WHI5 (second series), stronger effect = lower value 0.99 | locus YPL055C, strain LGE1, stronger effect = lower value 1.02 | locus YPL241C, strain CIN2, stronger effect = lower value 1
